Screening data deposited in PubChem BioAssay by National Center for Advancing Translational Sciences (NCATS).
ALDH1A1 block = ALDH1A1 (human) enzyme inhibition | 220,000 tested, 7.3% active | Potency, µM (series often up to 75.3 µM), inactives show top-dose activity, negative = inhibition, usual class: inhibitors | P00352 | Purified ALDH1A1, NADH fluorescence, propionaldehyde substrate;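 also: potency is read from the fitted curve at half-maximal effect; plate controls were no enzyme wells and a reference inhibitor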
Target sequence (P00352 whole entry, looked up): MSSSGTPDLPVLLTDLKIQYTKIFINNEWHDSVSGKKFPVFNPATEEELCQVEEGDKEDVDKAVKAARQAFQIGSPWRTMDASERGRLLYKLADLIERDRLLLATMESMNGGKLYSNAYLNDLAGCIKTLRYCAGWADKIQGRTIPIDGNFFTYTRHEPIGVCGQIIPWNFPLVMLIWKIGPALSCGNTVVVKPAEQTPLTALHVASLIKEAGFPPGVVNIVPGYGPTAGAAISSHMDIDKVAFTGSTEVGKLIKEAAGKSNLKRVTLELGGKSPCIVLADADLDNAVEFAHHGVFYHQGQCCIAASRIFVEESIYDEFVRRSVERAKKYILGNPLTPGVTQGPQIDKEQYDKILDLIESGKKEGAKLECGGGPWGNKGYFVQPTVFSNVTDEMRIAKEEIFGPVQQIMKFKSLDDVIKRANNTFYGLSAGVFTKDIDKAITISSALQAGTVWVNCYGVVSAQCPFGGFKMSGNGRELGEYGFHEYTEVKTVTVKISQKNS
HPGD block = HPGD (human) dehydrogenase inhibition. purified HPGD, NADH fluorescence kinetic, PGE2 substrate. Potency, µM, for the others: at the top dose activity change, negative = inhibition, usual class: inhibitors. 150,000 tested, 4.3% active. P15428; also: potency is read from the fitted curve at half-maximal effect
Target sequence (P15428 whole entry, looked up): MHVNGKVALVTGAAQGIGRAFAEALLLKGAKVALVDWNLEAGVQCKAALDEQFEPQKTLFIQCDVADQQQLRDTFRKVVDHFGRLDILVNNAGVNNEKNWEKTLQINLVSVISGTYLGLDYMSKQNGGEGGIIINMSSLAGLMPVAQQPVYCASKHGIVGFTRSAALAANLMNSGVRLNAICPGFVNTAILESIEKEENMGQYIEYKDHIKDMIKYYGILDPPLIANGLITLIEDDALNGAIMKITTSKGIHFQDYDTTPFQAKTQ
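NADH formation kinetics: reaction with 30 uM PGE2 and 1 mM NAD+ (final), 20 nM enzyme, Tris-HCl pH 8 with Tween 20, after 15 min compound preincubation at room temperature. Fluorescence change, last versus first of five reads.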
PNC assembly inh = blocks assembly of the perinucleolar compartment; PC3M PTB-GFP, PNC prevalence imaging, 16 h; stronger effect = lower value; activity change (PNC), negative = inhibition, % at 10 µM; 140,000 tested, 3.1% active;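 active = readout at or below -70, meaning at least 70% loss of cells showing the perinucleolar compartment, a nuclear body marking cancer cells; inconclusive = readout between -30 and a set limit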;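 also: plate controls were DMSO wells for no effect and camptothecin positive control wells for full effect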
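Compounds are pinned in duplicate onto adhered PC3M cells stably expressing GFP-tagged PTB and incubated 16 h at 37 C. Cells are then fixed, nuclei stained with Hoechst, and PNC-positive cells counted.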
12-hLO inh = blocks human 12-lipoxygenase activity; P18054; Potency, µM (titrated, usually from 57.1 µM), inactives show top-dose activity change, negative = inhibition, most hits filed as inhibitors; 150,000 tested, 0.12% active; AID 1452; purified 12-hLO, xylenol orange hydroperoxide absorbance; active = well fitted inhibition curve with a large enough effect; inconclusive = small, poorly fitted or top-dose-only effect; also: potency is read from the fitted curve at half-maximal effect; nearly all actives have a fitted effect of over 55% in size
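Purified human 12hLO (150 nM), preincubated 15 min with compound, then 40 uM arachidonic acid for 30 min, room temperature, Hepes pH 7.0 with 0.01% Triton X-100. Hydroperoxide detected by ferrous iron/xylenol orange; 573/405 nm absorbance ratio gives reaction progress.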
Lamin A splicing = changes lamin A minigene splicing in HeLa cells | HeLa LMNA splicing GFP/RFP minigene ratio, 48 h | Potency, µM (titrated, usually from 46.1 µM), inactives show at the top dose ratio change, negative = inhibition, hits mostly inhibitors | 200,000 tested, 0.01% active | AID 1487; active = well fitted inhibition curve with a large enough effect in the signal ratio, with a control signal flat, not every such curve was filed as active; inconclusive = small, poorly fitted or top-dose-only effect, or effect the other way, or a change in a side signal; the % refers to the signal ratio; also: potency is read from the fitted curve at half-maximal effect
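Read-out is the ratio of GFP to DsRed2 object intensity, acquired by 488 nm laser-scanning cytometry on HeLa lamin A-EGFP minigene reporter cells. Compound incubation 48 hrs at 37 °C in Opti-MEM with 2% FBS; DMSO 0.5% final.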
* marks the source's active call; other numbers are inactive results; ? = inconclusive; . = no result given; [ ] = dose if it differs, or a comment. Compounds with a hit are over-represented: about 10% of the library has one in this group of screens. Unless noted, calls follow the shape of the dose curve; as a rule, active = well fitted inhibition curve with a large enough effect (not every such curve was filed as active); inconclusive = small, poorly fitted or top-dose-only effect, or another doubt; inactive = no such curve, though single readings can be large or run the other way. Unless noted, % is scaled to controls: 0 for no effect and ±100 for the full control effect.

SMILES | ALDH1A1 block | HPGD block | PNC assembly inh | 12-hLO inh | Lamin A splicing
COc1ccc(NC(=S)NC(C)c2ccncc2)cc1OC (configuration not stated) | 1% | . | . | . | .
Cc1cc(C)c(NC(=O)C2CCCCN2C)c(C)c1 (configuration not stated) | -3% | -8% | -10 | 8% | 17%
O=C1NC(=S)SC1=C1CCCCCC1 | 7.1µM* | 11µM* | 9 | ? | 2%
O=C(Nc1ccn(Cc2ccccc2F)n1)c1ccc(COc2ccc(Br)cc2)cc1 | ? | ? | -108* | -11% | -10%
Cc1ccc2c(c1)sc1nc(-c3cc4cc(Cl)ccc4oc3=O)cn12 | . | . | . | . | 13%[46 µM]
O=C(C[n+]1cc(Br)cc(Br)c1)c1cccc([N+](=O)[O-])c1 | 4µM* | . | . | . | .
CCc1c(C)nc2ncnn2c1N1CCN(S(=O)(=O)c2ccc(OC)cc2)CC1 | -1% | . | . | . | 0%[46 µM]
CCc1cc(=O)oc2cc(C)cc(O)c12 | 4.5µM* | 28µM* | -4 | -8% | -5%
CCN(CC)S(=O)(=O)c1cccc(C(=O)N2CCCCC2)c1 | -2% | -9% | ? | 0% | 5%
Cc1ccc(-c2cc(-c3ccccc3C)[nH]n2)c(O)c1 | 1% | 10µM* | 26 | -29% | ?
CC(=O)c1ccc(NC(=S)N2c3ccccc3CC2C)cc1 (configuration not stated) | 25µM* | . | . | . | 20%[46 µM]
O=C(O)C1C2C=CC(C2)C1C(=O)NC1CCS(=O)(=O)C1 (configuration not stated) | 22µM* | -12% | 30 | 0% | 2%
C=CCn1c(=O)/c(=C/c2cc(OC)c(OC)c(OC)c2)s/c1=C(/C#N)c1nc2ccccc2n1C | 1.4µM* | -26% | -16 | -5% | -3%
CCCc1cc(C(=O)N/N=C/c2ccc(CC)s2)c2ccccc2n1 | -4% | -14% | 59 | 5% | ?
Cc1ccc(S(C)(=O)=O)cc1S(=O)(=O)Nc1ccccc1 | 2% | 3% | 20 | -1% | -7%
CCN(CC)S(=O)(=O)c1ccc(N2CCOCC2)c(NS(=O)(=O)c2ccc(C(C)C)cc2)c1 | -2% | -4% | 7 | 3% | 7%
CC(C)CN1CC[C@@]2(CCCN(C(=O)c3cccc(F)c3)C2)C1 | 2% | -8% | . | -3% | .
O=C1C(=O)N(CCN2CCOCC2)C(c2ccccn2)/C1=C(/O)c1ccccc1 (configuration not stated) | 3.5µM* | -20% | -27 | -12% | 1%
COc1ccc(NC(=O)CSc2nc3nc(C)c(Cc4ccc(C)cc4)c(C)n3n2)cc1OC | . | . | . | . | -1%[46 µM]
O=C1c2ccccc2S(=O)(=O)N1CC(O)COc1ccc(Cl)cc1 (configuration not stated) | ? | . | -17 | -20% | ?
COc1ccc(CNC(=O)C2=C(C)C(=O)OC23CCCCC3)cc1 | . | . | . | . | -2%[46 µM]
O=C(NNS(=O)(=O)c1ccccc1[N+](=O)[O-])c1ccc(F)cc1 | -10% | . | . | . | -1%[46 µM]
Cc1ccc(NC(=O)Nc2ccc(C(=O)N3CCOCC3)cc2)cc1 | 8% | -27% | ? | -2% | ?
CS(=O)(=O)Nc1cccc(-c2ccc3ncnc(Nc4ccc(F)cc4)c3c2)c1 | 14% | ? | . | -7% | ?
CCOC(=O)c1ccc(N=C2NC(=O)CS2)cc1 | ? | 13µM* | ? | -1% | -1%
SMILES | ALDH1A1 block | HPGD block | PNC assembly inh | 12-hLO inh | Lamin A splicing
CC(C)C[C@H](N)c1nnc(S(=O)(=O)Cc2cccc(F)c2)o1 | 13µM* | -27% | -11 | 1% | ?
Cc1ccc(-n2nnnc2SCCNS(=O)(=O)c2ccccc2)cc1C | 5µM* | -6% | ? | -10% | -11%
O=C(NNC(=S)Nc1ccc(Br)cc1)c1ccc(N2CCOCC2)c([N+](=O)[O-])c1 | 0.89µM* | 35µM* | 9 | -8% | -11%
O=C(CSC1=NS(=O)(=O)c2ccccc21)Nc1ccccc1 | 0.56µM* | 16µM* | 0 | 3% | -1%
CC(=O)Nc1ccc(C(=O)Cn2nnc3ccccc3c2=O)cc1 | 8.9µM* | -8% | ? | -8% | 2%
COc1ccc(C(=O)NC(=S)N2CCC(C)CC2)cc1 | ? | 22µM* | -5 | -29% | 5%
CC(C)c1ccc(NC(=O)C(c2ccccc2)N(Cc2ccco2)C(=O)CC2NC(=O)NC2=O)cc1 (configuration not stated) | 7.9µM* | . | . | . | .
Cc1cccn2c(CNC3CCCc4ccccc43)c(C(=O)N3CCCCC3)nc12 (configuration not stated) | 20µM* | . | . | . | -1%[46 µM]
Cc1cccc(NC(=O)c2ccccc2NC(=O)C2CCCCC2)c1C | ? | 2.5µM* | 16 | -28% | ?
COc1ccc(/C=N\N=C2/SC(CC(=O)O)C(=O)N2c2ccc(O)cc2)cc1 (configuration not stated) | 3% | . | -29 | -4% | 6%
Nc1ccccc1C(=O)CC(N)C(=O)O (configuration not stated) | -10% | -2% | . | -1% | 9%
CCN(CC)S(=O)(=O)c1cccc(C(=O)N/N=C/c2ccc(OC)c(O)c2)c1 | 25µM* | -11% | -18 | -1% | -11%
CCC1=NN(C(=O)C(=O)Nc2ccc(OC)cc2)C(O)(C(F)(F)F)C1 (configuration not stated) | ? | -12% | 31 | -4% | ?
O=C(NC1CC1)c1cc(F)c(F)cc1Cl | 1% | 22µM* | -5 | -5% | 12%
COc1ccccc1C(=O)Nc1ccc(C2=NNC(=O)CC2C)cc1 (configuration not stated) | -7% | -15% | -114* | -2% | 7%
CC(=O)OCCNc1cc(Sc2nc3ccccc3[nH]2)c2nonc2c1[N+](=O)[O-] | 10% | 3.2µM* | -19 | -22% | ?
Cc1cc2c(c(=O)n1Cc1ccco1)C(c1cccnc1)C(C#N)=C(N)O2 (configuration not stated) | 7.5µM* | -19% | ? | -25% | 3%
O=CN[C@@H](Cc1cnc[nH]1)C(=O)O | 0%[13.5 µM] | -6% | . | 9%[11.4 µM] | .
Cc1cc(C)n(C(=O)CNC(=O)CCc2ccccc2)n1 | 5% | 16µM* | ? | -7% | ?
NCC(O)(CS(=O)(=O)O)c1ccc(Cl)cc1 (configuration not stated) | -7% | -6% | . | . | -5%
COC(=O)c1ccc(-n2nnnc2SCC(=O)Nc2ccccc2C(=O)OC)cc1 | -1% | -22% | 7 | 5% | -7%
COc1ccc(OC)c(CNC(=O)c2cnc(N(C)C)nc2)c1 | . | . | . | . | -4%[46 µM]
COc1cccc(-n2cc(C(=O)NCc3ccc(C)cc3)c3ccccc3c2=O)c1 | . | . | . | . | 7%[46 µM]
CCCCc1ccc(NC(=O)CC(C)C)cc1 | 3% | . | . | . | 12%[46 µM]
NS(=O)(=O)c1ccc(NC=C2C(=O)OC3(CCCCC3)OC2=O)cc1 | 1.9µM* | 35µM* | -23 | 0% | 9%
CCOC(=O)c1ccc(NC(=S)NNC(=O)COC)cc1 | 8.9µM* | -20% | 16 | 1% | -10%
Cc1nc2ccccc2c(=O)n1N(c1ccccc1)c1ccccc1 | 8% | . | . | . | -13%[46 µM]
CCCCN(C)C(=O)C1CCCN(c2ncnc3onc(C)c23)C1 (configuration not stated) | . | . | . | . | -3%[46 µM]
Cc1ccc(-c2nn3c(=O)cc(CN4CCN(C(=O)Nc5cc(Cl)ccc5C)CC4)nc3s2)cc1 | . | . | . | . | 7%[46 µM]
COc1ccc(-n2nnc3c(=O)n(CC(=O)NCC4CCCO4)cnc32)cc1 (configuration not stated) | ? | ? | -30 | 4% | -5%
